Laboratory results reported in PubChem BioAssay AID485346 (Sanford-Burnham Center for Chemical Genomics, 2010).
Screen size: about 330,000 compounds; about 10,000 (3%) were called active.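 The calls were made as follows: active = inhibition of at least 50% at 8 µM in the primary screen; inactive = the rest.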 Shown is part of a subset that was picked to be rich in actives.

molecular target: Protein Mdm4 (Homo sapiens) + E3 ubiquitin-protein ligase Mdm2 (Homo sapiens) (UniProt O15151+Q00987); experiment: inhibitors of human Mdm2-MdmX association, primary screen, cell-based, luminescence, split luciferase, SaOS-2, uHTS (AID 485346); conditions: SaOS-2 split-luciferase Mdm2/MdmX complementation, at 8 µM, stronger effect = higher value
Sequence (O15151 whole entry, looked up): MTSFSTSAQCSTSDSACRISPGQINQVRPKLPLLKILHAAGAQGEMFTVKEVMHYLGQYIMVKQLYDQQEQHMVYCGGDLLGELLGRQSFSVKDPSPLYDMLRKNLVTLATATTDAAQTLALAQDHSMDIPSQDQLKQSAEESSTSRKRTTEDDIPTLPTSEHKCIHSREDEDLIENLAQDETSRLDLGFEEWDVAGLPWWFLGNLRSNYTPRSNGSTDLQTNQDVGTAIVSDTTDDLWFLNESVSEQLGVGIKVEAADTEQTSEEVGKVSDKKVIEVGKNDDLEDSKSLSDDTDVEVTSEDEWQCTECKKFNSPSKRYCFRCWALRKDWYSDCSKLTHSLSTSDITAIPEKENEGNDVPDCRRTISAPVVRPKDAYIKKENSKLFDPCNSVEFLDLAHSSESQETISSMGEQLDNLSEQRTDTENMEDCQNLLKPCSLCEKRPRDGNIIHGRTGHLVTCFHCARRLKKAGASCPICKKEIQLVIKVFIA
Sequence (Q00987 whole entry, looked up): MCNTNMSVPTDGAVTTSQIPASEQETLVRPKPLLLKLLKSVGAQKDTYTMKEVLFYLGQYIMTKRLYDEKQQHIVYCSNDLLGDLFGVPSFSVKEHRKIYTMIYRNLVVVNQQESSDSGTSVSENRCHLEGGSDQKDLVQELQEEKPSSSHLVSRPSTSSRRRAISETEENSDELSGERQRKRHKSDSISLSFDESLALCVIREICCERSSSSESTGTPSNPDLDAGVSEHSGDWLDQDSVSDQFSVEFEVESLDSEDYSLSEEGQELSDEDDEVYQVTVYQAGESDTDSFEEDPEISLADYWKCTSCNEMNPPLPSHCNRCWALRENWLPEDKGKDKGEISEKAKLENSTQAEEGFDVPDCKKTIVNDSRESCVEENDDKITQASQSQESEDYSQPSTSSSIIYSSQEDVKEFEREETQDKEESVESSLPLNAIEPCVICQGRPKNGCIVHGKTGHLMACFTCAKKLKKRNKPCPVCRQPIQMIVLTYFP

Row | Structure (SMILES) | inhibition
1 | NS(=O)(=O)c1ccc(CCNC(=O)c2ccc([N+](=O)[O-])cc2[N+](=O)[O-])cc1 | -0.842% (inactive)
2 | CC(C(=O)N1CCN(c2ccccc2F)CC1)c1ccc([N+](=O)[O-])cc1 (stereo unspecified) | -3.99% (inactive)
3 | COc1ccc(Cl)cc1NC(=O)CN(C)C(=O)c1ccc2n[nH]nc2c1 | 10.7% (inactive)
4 | COc1cc(/C=N/NC(=O)Cc2ccccc2)cc(OC)c1OC | 4.45% (inactive)
5 | CCn1c(/C=C/Nc2ccccc2)[n+](CC)c2ccc(C(=O)OCC(F)(F)F)cc21 | 50.7% (active)
6 | CCOC(=O)/C=c1\s/c(=C\c2ccccc2OC)c(=O)n1CC(=O)N1CCOCC1 | 11.5% (inactive)
7 | COC(=O)c1cc(NC(=O)c2nn(C)c(=O)c3ccccc23)cc(C(=O)OC)c1 | 51.2% (active)
8 | CCOc1ccc(-n2cnc3c(=O)[nH]c(N)nc32)cc1 | -4.14% (inactive)
9 | COc1ccc(-c2cc(C(=O)N(C)Cc3ccc(OC)c(OC)c3OC)c3ccccc3n2)cc1OC | 63.2% (active)
10 | COc1ccc(CCNC(=O)COC(=O)c2ncc(Cl)c(Cl)c2Cl)cc1OC | 8.42% (inactive)
11 | Cc1ccc(OCCCC(=O)Nc2ccc3c(c2)OCCO3)cc1 | 17% (inactive)
12 | Cn1nc(-c2ccccc2)c(CSc2cccc(Cl)c2)c1Cl | 50.5% (active)
13 | O=C(COC(=O)c1cccnc1Cl)Nc1ccc(S(=O)(=O)N2CCOCC2)cc1 | 5.66% (inactive)
14 | CCCN(CCC)c1c([N+](=O)[O-])c(=O)oc2ccccc12 | -1.56% (inactive)
15 | CCOC(=O)C1(CCOc2ccccc2)CCN(Cc2cc(OC)c(O)cc2Cl)CC1 | 28.9% (inactive)
16 | Cc1ccc(C(=O)O)cc1N1C(=O)CCCC1=O | -17.1% (inactive)
17 | O=C(CCc1ccccc1Cl)Nc1ccc(S(=O)(=O)Nc2nccs2)cc1 | 7.38% (inactive)
18 | CNC1(c2nnnn2-c2c(C)cccc2C)CCOC(C)(C)C1 (stereo unspecified) | 1.22% (inactive)
19 | Cc1nc2ccccc2n1CC(=O)N/N=C/c1cccnc1 | 25.2% (inactive)
20 | CC1CCN(C(=O)c2ccc(CSc3ccc(Cl)cc3)cc2)CC1 | -14.2% (inactive)
21 | CCn1c(/C=C/c2ccc([N+](=O)[O-])o2)nc2ccccc2c1=O | 46.9% (inactive)
22 | COc1ccc(NC(=O)CCCC2CCCCC2)c(OC)c1 | -13.7% (inactive)
23 | Cc1ccc(-n2[nH]c(C)c(/C=N/NC(=O)c3cccc([N+](=O)[O-])c3)c2=O)cc1C | 72.5% (active)
24 | COc1ccc(NC(=O)NC2CC3CCCC(C2)N3Cc2ccccc2)cc1 (stereo unspecified) | 5.4% (inactive)
25 | Cn1c(N)cc(-c2ccc(F)cc2)c(C#N)c1=O | 14% (inactive)
26 | CN[C@H](C(=O)NC[C@H]1O[C@@H](n2cnc3c(N)ncnc32)[C@H](O)[C@@H]1O)[C@@H](C)OCc1ccccc1 | 16.8% (inactive)
